Most compounds without a hit are left out; they make up all but 2.5% or so of the library.
pAkt inh = Akt phosphorylation inhibition; Neuro2A IGF-stimulated pAkt S473 HTRF, 20 min; stronger effect = lower value; activity change, % for hits at 50 µM; actives 0.32% (n = 360,000); AID 651550; in the data active means activity change below about -80%; inconclusive means mostly about -51% to -80%; further: on the % scale 0 is the no-effect control and ±100 the full control effect
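Neuro2A cells (4,500/well, DMEM with 0.5% FBS) were treated with compound at a single 50 µM final concentration, stimulated with 6 nM IGF for 20 min at 37 °C, and lysed. Phospho-Akt Ser473 was read by HTRF as 665/615 ratio ×10^4.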
TDP43 rescue = TDP-43 toxicity inhibition in yeast | TDP-43 expressing yeast growth rescue, BacTiter-Glo, 24 h | Potency, µM (top dose mostly 46.1 µM), for the others: at the highest dose growth rescue (activation), usual class: activators | actives 1.8% (n = 410,000); further: potency means the concentration at half of the fitted maximal effect; % of control where 0% means no effect; nearly all actives have a fitted effect of over 50% in size
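Growth rescue of TDP-43-toxic yeast measured as ATP luminescence (BacTiter-Glo). Cells grown to mid-log in raffinose, induced in galactose at OD600=0.02, exposed to compound 24 hr at 30 deg C.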
aSyn yeast inh = alpha-synuclein toxicity inhibition in yeast; Yeast expressing alpha-synuclein, growth rescue, BacTiter-Glo, 24 h; Potency, µM (doses to about 46.1 µM), without a hit: top-dose growth rescue (activation), most hits filed as activators; actives 0.14% (n = 370,000); AID 652106; further: potency means the concentration at half of the fitted maximal effect; % of control where 0% means no effect; nearly all actives have a fitted effect of over 65% in size
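Readout is rescue of growth in alpha-synuclein-expressing yeast, so inhibitors of toxicity appear as activators. Growth after 24 hr at 30 deg C in galactose medium is quantified by luminescence.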
Mito fusion act = blocks mitochondrial division or promotes mitochondrial fusion; Potency, µM (top dose mostly 46.1 µM), without a hit: at the top dose growth rescue (activation), usual class: activators; actives 0.23% (n = 320,000); S. cerevisiae fusion-defective mutant growth rescue, CellTiterGlo 48 h; further: potency means the concentration at half of the fitted maximal effect; % of control where 0% means no effect; nearly all actives have a fitted effect of over 45% in size
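Compounds are tested for their ability to restore growth of mitochondrial fusion-defective yeast strains at non-permissive 37C in YPEG medium over 48 hours. Viability is quantified by luciferase luminescence.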
CCT modulator = modulators of cytosolic chaperonin (CCT/TRiC) activity; actives 0.3% (n = 360,000); purified chaperonin ATPase assay, HTRF ADP detection, 30 min; activity change, % (test concentration not listed), hits read low; in the data active means activity change below about -30%; further: on the % scale 0 is the no-effect control and ±100 the full control effect
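Enzyme 40 or 20 nM (batch-dependent) in Tris pH 7.4/KCl/MgCl2/DTT; cpd 76 uM single point; ATP 10 uM; 30 min 37 °C; Transcreener ADP HTRF detection, 30 min RT; ratio 665/615.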
Apoferritin bind = candidate novel general anesthetic via apoferritin binding | P02791 | actives 0.074% (n = 350,000) | Potency, µM (series often up to 77.5 µM), without a hit: at the highest dose activity change, negative = displacement, actives largely listed as inhibitors | apoferritin/1-aminoanthracene competitive binding, fluorescence; further: potency means the concentration at half of the fitted maximal effect; on the % scale 0 is the no-effect control and ±100 the full control effect; nearly all actives have a fitted effect of over 20% in size
Target sequence (P02791 2-175 limits assumed): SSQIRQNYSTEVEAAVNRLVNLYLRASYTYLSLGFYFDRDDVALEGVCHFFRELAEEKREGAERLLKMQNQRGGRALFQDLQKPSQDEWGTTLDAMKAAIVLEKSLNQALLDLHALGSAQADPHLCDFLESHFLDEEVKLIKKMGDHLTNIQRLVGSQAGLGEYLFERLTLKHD
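Concentration-response curves derived by four-parameter Hill fitting of normalized fluorescence, where compounds displaced 1-AMA from 10 uM horse apoferritin following a brief 10 min room-temperature incubation; propofol titration acted as positive control.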
Active calls of the source: *; i = inactive; ? = inconclusive; · = no result shown; [ ] = another dose, or the depositor's remark. Unless noted, the call rests on the fitted dose curve; in most records, active means well fitted curve in the direction sought with a large enough effect; inconclusive means small, poorly fitted or top-dose-only effect, or another doubt; inactive means no such curve, though single readings can be large; an effect the other way counts as inactive or inconclusive.

SMILES	pAkt inh	TDP43 rescue	aSyn yeast inh	Mito fusion act	CCT modulator	Apoferritin bind
CC(OC(=O)CN(C)S(=O)(=O)c1ccc(Cl)cc1)C(=O)Nc1cccc(Cl)c1 (centres undefined)	-98%*	-5%	?	1%	2	-15%
CCCCNC(=O)c1nc(C2CCN(S(=O)(=O)c3ccc(S(C)(=O)=O)cc3)CC2)oc1-c1ccccc1	i	28%	?	·	·	·
CCNC(=S)N1CCN(c2nc(CC)nc3sc4c(c23)CCCC4)CC1	i	29%	-31%	-13%	0	3%
CC(C)c1nn2c(=O)cc(COC(=O)c3cccc(NC(=O)CCc4ccccc4)c3)nc2s1	·	0%	·	·	·	-1%
O=C(NCc1cccnc1)Nc1ccc2c(c1)OCO2	i	17%	-4%	2%	-4	-3%
CCCOc1ccc(C(=O)NNC(=S)NC(=O)c2cc(-c3ccc(Cl)cc3)nc3ccccc23)cc1	i	13µM*	4%	0%	0	-16%
O=C(CSc1cccc[n+]1[O-])c1ccccc1Br	i	35µM*	?	5%	-6	-18%
On1cnnc1-c1ccccc1	-91%*	-11%	-12%	-1%	3	-7%
COc1ccc([C@H]2CC(=O)C=C(c3cccc(C(C)C)c3)C2)cc1OC	i	20µM*	-5%	?	0	·
Cc1cc(-c2ccco2)c(C#N)c2nc3ccccc3n12	i	4µM*	0.56µM*	16%	0	81%
CSc1ccccc1-c1nc(-c2ccncc2)no1	i	14µM*	14%	-12%	1	-9%
CCOc1ccccc1N1CC(C(=O)Nc2ccc(C(=O)O)cc2)CC1=O (centres undefined)	-112%*	6%	3%	0%	-3	24%
CCN1C(=O)C(CC(=O)Nc2ccc(F)cc2)N(Cc2ccco2)C1=S (centres undefined)	i	18%	3%	6%	0	-6%
CN(C)c1ccc(-c2cc(NC=O)c3ncc(-c4ccc(F)c(Cl)c4)n3c2)cc1	i	22µM*	-6%	·	1	·
CCCSc1nnc2c(n1)OC(c1sccc1C)Nc1ccccc1-2 (centres undefined)	·	16%	-15%	·	·	42%
CCN1CCN(C(=S)c2ccc(Cl)cc2)CC1	-115%*	4%	4%	-2%	-10	-7%
CS(=O)(=O)c1oc(-c2ccc(F)cc2)nc1S(=O)(=O)c1ccc(Cl)cc1	·	0%	·	·	·	-11%
CCOc1ccc(C(=O)Nc2cc(-c3ccccc3)no2)cc1	·	24%	·	·	·	-13%
C=C1CC2(OC1=O)c1ccccc1CCc1ccccc12	i	1.8µM*	7%	·	-5	·
Oc1ccc(Cc2ccccc2Cl)c(O)c1	i	13µM*	4%	·	0	·
Cc1csc(NC(=O)c2cccn2C)n1	i	6%	0%	-3%	-6	-13%
Cc1ccc(SCc2nc(-c3cccnc3)no2)cc1	i	18µM*	5%	0%	-1	-22%
Cc1cccc(N2C(=O)C(Oc3ccc(Cl)cc3Cl)C2C=O)c1C (centres undefined)	i	16µM*	-51%	7%	-1	2%
O=C(O)c1ccc(NCc2cccc(Br)c2)cc1	i	11µM*	?	10µM*	-1	-17%
CCOP(=O)(c1c(F)c(F)c(F)c(F)c1F)C(O)c1ccccc1 (centres undefined)	-116%*	2%	8%	-3%	-13	-14%
SMILES	pAkt inh	TDP43 rescue	aSyn yeast inh	Mito fusion act	CCT modulator	Apoferritin bind
O=C(C[n+]1ccc(Cl)c2ccc(Cl)cc21)c1ccc(F)cc1	·	·	6%	·	·	·
N/C(=N\OC(=O)c1ccccc1Cl)c1ccc(Cl)cc1	i	?	-65%	?	-1	-1%
COc1cccc(-c2cn3c(n2)sc2cc(C(=O)NCc4ccccc4F)ccc23)c1	·	?	·	·	·	-9%
CC(=O)OCc1nc2sc3c(c2c(=O)[nH]1)CCCC3	i	8%	-2%	0%	-5	?
N#C/C(=C\c1ccc(F)c(Br)c1)C(=O)NC1CC1	i	?	?	1%	1	-6%
CCOc1ccc(OCCC(=O)OCC(=O)N2CCN(S(=O)(=O)c3ccc(Cl)cc3)CC2)cc1	i	13µM*	10%	-26%	0	-14%
COc1ccc(N2CCN(c3nc4ccc(C)cc4n4nnnc34)CC2)cc1	·	13%	·	·	·	-2%
CNC(=O)c1ccc(Nc2nc(-c3ccccc3)nc3ccccc23)cc1	i	0%	12%	-15%	3	6%
CC1(C)CC2(CCO1)OC(=O)CC2C(=O)Nc1cccc2ccccc12 (centres undefined)	-88%*	?	2%	-4%	-1	-11%
COc1ccc(N)c2c1C(=O)c1ccccc1C2=O	i	-68%	-47%	-3%	-3	-3%
Cc1nc(NCCN2CCOCC2)c2oc3ccccc3c2n1	i	9%	0%	7%	0	-7%
c1ncc(CCCC2CCNCC2)[nH]1	·	·	·	·	·	-11%
CCCCCCC(=O)c1c(C)[nH]c(C(=O)OCC)c1C	i	10µM*	-3%	?	-1	-5%
CCCCCC1CC(CC(=O)Nc2ccc([N+](=O)[O-])cc2)OC1=O (centres undefined)	i	24%	-1%	3%	-2	?
